# Source: ChEMBL document CHEMBL3988442, “University of Dundee, Small-Polar-MMV Screening Library” (2021)
# The campaign covered roughly 48,000 compounds. About 13,000 (27%) showed an effect of 50% or more. The list shows a part of the results.
# Test system: Wolbachia pipientis
# Test: Anti-Wolbachia Cell-Based Screen
# Assay type: functional
# Set-up: scale not given: in the data most compounds retested in dose-response had high values
# Settings: 5 µM
row,Compound,Percent Effect
1,O=C(CN1C(=O)CCC1=O)N1CCOC2(CCOCC2)C1,13.71%
2,COc1ccc(CNC(=O)NCCc2csc(C)n2)cn1,78.6%
3,CN1CCCN(C(=O)c2ccc3c(c2)nc(N2CCOCC2)n3C)CC1,16.47%
4,O=C(NCc1ccccc1)[C@H]1C[C@@H]2CN(S(=O)(=O)C3CC3)C[C@H]1O2,0.5177%
5,O=C(CN1CCCC1COc1ccccc1)NCc1ccccn1 (stereo not given),90.25%
6,c1ccc(Cn2cccn2)c(CN2CCCCC2CCn2ccnc2)c1 (stereo not given),-5.854%
7,CCCc1n[nH]c(C2CN(Cc3nnc(C4CC4)n3C)CCO2)n1 (stereo not given),-1.998%
8,Cc1ccc(OCC(=O)NC2(C#N)CCSCC2)cc1C,-7.391%
9,Cn1ccnc1CN1C[C@@H](CN2CCCC2)[C@@H](CO)C1,2.193%
10,COC(=O)[C@H]1C[C@@H](O)CCN1S(=O)(=O)c1cc(Cl)ccc1OC,-10.78%
11,COCCn1ccnc1C1CCCN(c2ncnc3c(C)csc23)C1 (stereo not given),-8.002%
12,Cc1cc(NC(=O)N2CCC[C@@H]2CO)nn1-c1ccccc1Cl,-2.328%
13,CCc1ccccc1OCCN1CC[C@@]2(O)CCNC[C@H]2C1,3.949%
14,COCc1cc(N2CCN(Cc3ccncc3)CC2)n2nccc2n1,2.178%
15,Cc1nc(NCCc2ccc(Cl)cc2)cc(C(=O)N2CCCCC2)n1,24.03%
16,Cn1ccc(C(=O)NC2CCC23CCN(C(=O)c2ccncc2)CC3)c1.O=C(O)C(F)(F)F (stereo not given),-9.033%
17,O=S(=O)(N1CCCC1)N1CCc2sccc2C1,-2.678%
18,CC1CCCN(c2nccn3c(=O)[nH]nc23)C1 (stereo not given),119.4%
19,CC(C)C(=O)N1CCCC(Cc2cccnc2)C1 (stereo not given),104.6%
20,Cn1cc(CCNC(=O)N2CCCC(c3nncn3C)C2)cn1 (stereo not given),107%
21,CCOC1CCCN(C(=O)c2ccccc2NCc2cccnc2)C1 (stereo not given),55.92%
22,O=C(NC1CC1)NC(c1ccc(F)cc1)C1CC1 (stereo not given),-8.198%
23,Cc1cnc(C(=O)N2CCCN(Cc3cnn(C(C)C)c3)CC2)cn1,1.046%
24,Cc1nccc(NCc2cncc3c2CCN(CC2CCOC2)C3)n1.Cl.Cl (stereo not given),113.7%
25,Cc1ncsc1C(=O)NC1CCN(CC(=O)N(C)C(C)(C)C#N)CC1,-1.04%
26,Cn1c(CN2CCC(O)CC2)nnc1C1CCCN(c2ccncc2)C1 (stereo not given),-3.015%
27,COCc1noc(CN2C(=O)OC[C@@H]2C(C)C)n1,-2.73%

row,Compound,Percent Effect
1,CCc1cnc(C)nc1N1CCS(=O)(=O)CC1,16.32%
2,CCCOC(C)C(=O)N1CCC(O)(c2ccc3nc(C)ccc3c2)CC1 (stereo not given),-16.84%
3,N#Cc1ccccc1C(=O)Nc1cccc(CN2CCC(CO)CC2)c1,103.3%
4,Cc1ccccc1-c1cncc(C2CCN(CC(=O)N(C)C)CC2)n1,124.8%
5,COCc1cccc(C(=O)N2CCCC2)c1,-4.067%
6,O=C1O[C@@H]2CN(Cc3cccnc3)C[C@@H]2N1CCCN1CCOCC1,7.451%
7,Cc1cccc(CN2CCC3(CCCN(C(=O)c4ccoc4)C3)C2=O)n1.O=C(O)C(F)(F)F (stereo not given),1.474%
8,Cc1ccc(N2C[C@H]3OCC[C@H]3[C@H](C(=O)NCC3CC3)C2)nn1.O=C(O)C(F)(F)F,0.1783%
9,Cl.Cl.c1ccc(NCc2cn3c(n2)CNCC3)nc1,6.135%
10,Cc1cnn(C2CN(Cc3nc(-c4ccccn4)no3)C2)c1,99.99%
11,CNS(=O)(=O)Cc1cccc(CNc2ccc(C#N)cn2)c1,5.411%
12,CCOC(=O)CCC(=O)N1CCC(CSCc2ccco2)CC1,-5.481%
13,O=C(O)c1cccn1-c1ccc2c(c1)OCCO2,96.33%
14,CC(C)CNC(=O)c1ccc2nnc(C3CCN(S(C)(=O)=O)C3)n2c1 (stereo not given),-4.952%
15,CCc1ncc(CN2C[C@@H]3C[C@@H](O)CN3C[C@@H]2Cc2ccccc2)cn1,90.44%
16,COc1ccc(OC)c(CN2CCCCCC2c2cccs2)c1 (stereo not given),-3.603%
17,Cc1ccc(N2CC3(COCCN(Cc4ccncc4)C3)OCC2=O)s1.O=C(O)C(F)(F)F.O=C(O)C(F)(F)F (stereo not given),7.716%
18,CCn1cc(CN2CCCn3nc(CCC(=O)NCCO)cc3C2)cn1,-3.785%
19,COC1CCCN(Cc2cc(O)c3cc(C)cc(C)c3n2)C1 (stereo not given),-4.558%
20,CS(=O)(=O)N1CC2(CCN(CC3CCCCC3)C2)Cc2ccccc21 (stereo not given),112.5%
21,CN(C)Cc1ccnc(C2CCCN2Cc2ccncc2)n1 (stereo not given),-6.271%
22,CC[C@H](C)[C@H](N)C(=O)N1CC(=O)c2sc(NC3CCCCC3)nc2C1,89.49%
23,O=S1(=O)COCCN1Cc1ccc(Cl)c(Cl)c1,174.3%
24,CC(C)CN1CC2(CCN(C(=O)C3CSC(C)(C)C(=O)N3)CC2)CC1=O (stereo not given),-2.858%
25,O=C(NCc1ccccc1-n1cccn1)N1CCN2CCCCC2C1 (stereo not given),-0.3123%
26,CCCn1ncc(CN2C[C@@H]3CCCN3C[C@H]2Cc2ccccc2)c1C,112.1%
27,Cc1cc(N(C)Cc2ccsc2)n2nc(C)c(C)c2n1,-6.917%

row,Compound,Percent Effect
1,COCCCN1CC2(CCCCN2C(=O)C2CCCCC2)CC1=O (stereo not given),-3.805%
2,CCc1c(C)nc(C)nc1N1C[C@@H](CN(C)CCN(C)C)[C@@H](CO)C1,17.56%
3,Cc1[nH]c2ccc(CNC3CCN(Cc4ccccn4)CC3)cc2c1C,-2.213%
4,O=C1CCNc2ccc(F)cc2CN1Cc1ccco1,96.92%
5,Nc1cc2c(nn1)CCN(C(=O)c1ccccc1Oc1cccnc1)C2,-10.76%
6,CC(C)=CCC1(C(=O)O)CCCN(c2cc(N)ncn2)C1 (stereo not given),-4.514%
7,O=C(CC1CCC2(CC1)CCN(Cc1ccncc1)CC2)N1CCCC1.O=C(O)C(F)(F)F,108.9%
8,CSCCC(=O)N1CCC(Oc2cc(C)ccc2F)(C(=O)O)CC1,3.058%
9,Cc1ccc(S(C)(=O)=O)cc1C(=O)N1CCCC(n2cncn2)C1 (stereo not given),123.8%
10,Cc1ccc(C(=O)NC2CCCN(c3ncccn3)C2)cn1 (stereo not given),6.467%
11,Cc1ccc2c(c1)C(NC(=O)N(C)C)CC21CCN(CC2CC2)CC1.O=C(O)C(F)(F)F (stereo not given),116.9%
12,CC1c2ncc(CNC(=O)C3CC3)n2CCN1Cc1cnn(C)c1.O=C(O)C(F)(F)F.O=C(O)C(F)(F)F (stereo not given),-12.81%
13,CNC(=O)CC1CCN(C(=O)NCC2(c3ccccc3F)CC2)CC1,17.39%
14,NC(=O)C(NC1CCN(CC2CCCCC2)CC1)c1ccc(F)cc1 (stereo not given),3.018%
15,CC(Cc1cccnc1)Nc1ncnc2cccc(F)c12 (stereo not given),-13.17%
16,Cc1nccc(N2C[C@H](NC(=O)CNS(C)(=O)=O)[C@@H](C3CC3)C2)n1,-1.379%
17,O=C(NCc1ccc(Br)c(F)c1)Nc1cn[nH]c1,110.2%
18,c1ccc(-c2cnc(CNC3CCCN(c4cccnn4)C3)o2)cc1 (stereo not given),-8.343%
19,O=C(c1cccnc1Oc1ccccc1)N1CCCn2ncnc21,8.828%
20,CN(C)C(=O)N[C@@H]1CN(Cc2ccc3c(c2)OCO3)[C@@H]2CCCO[C@@H]21.O=C(O)C(F)(F)F,-22.69%
21,O=C(O)C(F)(F)F.O=C(c1cnccn1)N1CCOC2(CCCN(c3ncccc3F)C2)C1 (stereo not given),105%
22,CC(=O)N1CCC1c1cc(NC2CCOCC2)nc(C)n1 (stereo not given),79.3%
23,CC1(c2[nH]ncc2C(N)=O)CCN(c2ncccn2)CC1,105.4%
24,CC(C)c1ccc(CN2CCC3(CCCN(c4nncs4)C3)C2)cc1.O=C(O)C(F)(F)F (stereo not given),37.55%
25,CC(NC(=O)N1CCC(OCc2ccccc2)CC1)c1nncn1C (stereo not given),-3.035%
26,c1ccc(-c2cc(NCCCC3CCOC3)n3nccc3n2)cc1 (stereo not given),-17.54%
27,Cc1ccc(CNC(=O)NC(C)CCS(C)(=O)=O)cc1F (stereo not given),-1.224%

row,Compound,Percent Effect
1,COc1ccc(F)cc1C(=O)N1CCn2c(nnc2C(F)(F)F)C1,-12.82%
2,CS(=O)(=O)NC1CC2(CCN(CC3CC3)CC2)Oc2ccccc21.O=C(O)C(F)(F)F (stereo not given),88.61%
3,COCc1nn(CC2CC2)c2c1CN(Cc1cncn1C)CC2.O=C(O)C(F)(F)F,-13.43%
4,CCC(=O)N1CCCCC1c1nc(O)c2c(n1)CN(S(C)(=O)=O)CC2 (stereo not given),103.7%
5,CN(C)C(=O)[C@H]1C[C@@H]2CN(CCc3ccccc3)C[C@H]1O2.O=C(O)C(F)(F)F,12.58%
6,CN(C)Cc1nnc2n1CCN(Cc1cccnc1)C2,-0.7549%
7,Cn1cc(CN2CC[C@@H]3[C@@H](CCC(=O)N3CC3CCNCC3)C2)cn1,-8.948%
8,CC(C)C(C)N(C(=O)c1cc2c([nH]c1=O)CCCC2=O)C1CC1 (stereo not given),-5.669%
9,COCC1c2nnn(CC3CC3)c2CCN1C(=O)N1CCCC1 (stereo not given),-0.306%
10,c1nc2c(c(NCCCn3cncn3)n1)CCN(CC1CCOC1)CC2 (stereo not given),11.83%
11,CCn1nc(C)c(CN2CCC(c3ccn[nH]3)C2)c1C (stereo not given),102.4%
12,Cc1nc(CN2CCOC(Cn3cncn3)C2)nc2ccccc12 (stereo not given),-10.51%
13,COc1cccc2cc(CNC(C)(C)C(=O)N3CCC(O)CC3)oc12,-3.796%
14,O=C(c1ccc2c(c1)CCC2)N1CC[C@H](O)[C@]2(CCCO2)C1,143.9%
15,CC(C)c1nncn1CCNC(=O)c1ccc(Cl)cc1O,126.8%
16,COc1c(CNC2CCc3ccccc32)c(C)nn1C (stereo not given),132.3%
17,COc1ccc2c(c1)c(-c1nc(C)ncc1CN)cn2C,104.6%
18,O=C1CCC(C(=O)NCc2nn(-c3ccccc3)c3c2CCC3)CN1 (stereo not given),1.199%
19,Cc1nnc2n1CCN(C(=O)CN1C(=O)CCCc3ccccc31)C2,-14.77%
20,O=C(c1ccc2c(c1)CCC2)N1CCCCC1C1OCCO1 (stereo not given),-21.29%
21,COCCc1noc(CNC2CCSC2)n1 (stereo not given),7.087%
22,COc1cc(N2CCC3(CCCN(Cc4ccccn4)C3)C2)ncn1.O=C(O)C(F)(F)F (stereo not given),109.9%
23,O=C(Nc1ccccc1OC(F)F)C1=NN(c2ccccc2)C(=O)CN1,6.158%
24,CCc1noc(CNc2ccc(CC(=O)N3CCSCC3)cc2)n1,21.21%
